High-throughput results (PubChem)
Compounds with a hit are over-represented: about 15% of the library has one in this group of screens.
RORgamma inh = inhibitors of mouse ROR gamma transcriptional activity; Drosophila S2 Gal4-RORgamma UAS-luciferase reporter, 20 h; hit rate 5.4% among 310,000; AID 2551; Potency, µM (top dose mostly 53.6 µM), most hits filed as inhibitors; P51450; note: nearly all actives have a fitted effect of over 60% in size
Target sequence (P51450 whole entry, looked up, the tested form may be a part): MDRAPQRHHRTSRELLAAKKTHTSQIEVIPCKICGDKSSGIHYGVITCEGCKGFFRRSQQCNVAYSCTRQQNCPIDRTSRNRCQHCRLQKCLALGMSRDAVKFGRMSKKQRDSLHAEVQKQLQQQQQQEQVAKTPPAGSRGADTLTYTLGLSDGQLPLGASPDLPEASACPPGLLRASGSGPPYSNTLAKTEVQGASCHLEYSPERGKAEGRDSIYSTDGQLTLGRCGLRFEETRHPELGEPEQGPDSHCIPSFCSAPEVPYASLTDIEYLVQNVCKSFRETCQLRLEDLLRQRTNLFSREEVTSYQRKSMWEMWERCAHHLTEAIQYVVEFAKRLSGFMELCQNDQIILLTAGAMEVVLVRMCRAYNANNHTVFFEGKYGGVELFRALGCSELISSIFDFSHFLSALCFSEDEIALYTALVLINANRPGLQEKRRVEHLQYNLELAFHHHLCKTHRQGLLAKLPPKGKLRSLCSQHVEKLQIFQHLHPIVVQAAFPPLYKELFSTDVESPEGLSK
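Using a luciferase readout, inhibitors were identified by reduced reporter activity in Drosophila cells coexpressing a copper-inducible Gal4–ROR gamma fusion and UAS-driven Photinus luciferase, incubated 20 hr after 700 uM copper sulfate.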
12-LOX inh = blocks human arachidonate 12S-lipoxygenase; hit rate 1.1% among 580,000; AID 1671190; Potency, µM (titrated, usually from 108 µM), actives largely listed as inhibitors; purified 12hLO, xylenol orange hydroperoxide absorbance
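Purified human 12hLO at 150 nM in 25 mM Hepes, 0.01% Triton X-100, pH 7.0, preincubated 15 min at room temperature with compound. Reaction started with 40 uM arachidonic acid, 30 min at room temperature. Hydroperoxide measured by Fe-xylenol orange, 573/405 nm absorbance ratio.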
DT40 TDP1 CPT = growth inhibition of DT40 Tdp1-/-;hTDP1 cells with camptothecin (screen for TDP1 inhibitors). chicken DT40 Tdp1-/-;hTDP1 cells + 20 nM CPT, ATP luminescence, 48 h. Potency, µM (highest dose often 46.2 µM), usual class: inhibitors. hit rate 12% among 420,000; note: nearly all actives have a fitted effect of over 55% in size
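Chicken DT40 Tdp1-/- cells stably complemented with human TDP1 were seeded at 400 cells/well in medium containing 20 nM camptothecin, exposed to pin-transferred compounds, and grown at 37 °C for at least 48 hr. Viability was read as ATP luminescence.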
ELG1 DNA repair = inhibitors of ELG1-dependent DNA repair in HEK293T cells | hit rate 2.3% among 330,000 | Potency, µM (doses to about 46.1 µM), most hits filed as inhibitors | HEK293T ELG1-luciferase reporter, luminescence, 16 h; DNA damage induced by 5-fluorouridine; note: nearly all actives have a fitted effect of over 55% in size
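DMSO vehicle served as the neutral condition. Each well held 2,000 cells given 5-fluorouridine plus compound; after 16 hr at 37 °C/5% CO2, ONE-Glo was added and luciferase measured 30 min later.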
VP16 counter = Gal4-VP16 reporter inhibition counter-screen; Drosophila S2 Gal4-VP16 UAS-luciferase, luminescence, 20 h; Potency, µM (top dose mostly 53.6 µM), actives largely listed as inhibitors; hit rate 3.5% among 310,000; AID 2546;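 note: Gal4-VP16 expression switched on by copper sulfate through the metallothionein promoter; nearly all actives have a fitted effect of over 50% in size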
DT40 TDP1 no CPT = qHTS for Inhibitors of human tyrosyl-DNA phosphodiesterase 1 (TDP1): qHTS in cells in absence of CPT; DT40 Tdp1-/- hTDP1 cells, no CPT, ATP luminescence, 48 h; Potency, µM (titrated, usually from 46.2 µM), actives largely listed as inhibitors; hit rate 15% among 420,000; note: nearly all actives have a fitted effect of over 55% in size
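No-CPT arm: Tdp1-/-;hTDP1 DT40 cells (400/well) plus compounds, incubated ≥48 hr at 37 °C. Readout CellTiter-Glo luminescence.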
Numbers stand for hits. Calls come from the whole dose curve; as a rule, active = well fitted curve in the direction sought with a large enough effect; inconclusive = small, poorly fitted or top-dose-only effect, or another doubt; inactive = no such curve, though single readings can be large; an effect the other way counts as inactive or inconclusive.

Results for COc1cccc(-c2cc(C(F)(F)F)nc(N3CCN(Cc4ccccc4)CC3)n2)c1 ?
12-LOX inh: inactive

What do the screens show for `COc1cc2nc(N3CCCCC3)nc(NC(C)C)c2cc1OC`?
DT40 TDP1 CPT: 5.01µM; DT40 TDP1 no CPT: inconclusive

What do the screens show for `COCCCN1C(=O)C(=O)/C(=C(/O)c2ccc(OC)cc2)C1c1cccc(OC)c1` (configuration not stated)?
RORgamma inh: inactive; 12-LOX inh: inactive; DT40 TDP1 CPT: inactive; ELG1 DNA repair: inactive; VP16 counter: inactive; DT40 TDP1 no CPT: inactive

How did CN1CCCN(C(=O)c2cn3ccnc(-c4ccccc4)c3n2)CC1 do in these assays?
12-LOX inh: inactive

How did Cc1cccc(OCC(=O)Nc2c(C)ccc3nsnc23)c1C do in these assays?
12-LOX inh: inactive; DT40 TDP1 CPT: 15µM; DT40 TDP1 no CPT: inconclusive

Results for O=C(CCC1CCCCC1)Nc1ccc(I)cc1 ?
12-LOX inh: inactive

How did O=C(N[C@H]1CCC(=O)N(CCSc2ccc(Br)cc2)CC1)OCc1ccccc1 do in these assays?
12-LOX inh: inconclusive; DT40 TDP1 CPT: 15µM; ELG1 DNA repair: inconclusive; DT40 TDP1 no CPT: 16µM

What do the screens show for `O=C1CC(c2ccccc2)N(C(=O)C2CC2)CCCN(C(=O)c2ccco2)CCN1` (configuration not stated)?
12-LOX inh: inactive

How did CCN(CC)C(=O)c1cccc(-c2csc(C(C)(NC(C)=O)c3ccc(OC)cc3)n2)c1 (configuration not stated) do in these assays?
12-LOX inh: inactive; DT40 TDP1 CPT: inconclusive; DT40 TDP1 no CPT: 13µM

How did COc1ccccc1CN(Cc1cccnc1)S(=O)(=O)c1ccc(-n2cnnn2)c(OC)c1 do in these assays?
RORgamma inh: inactive; 12-LOX inh: inactive; DT40 TDP1 CPT: inactive; ELG1 DNA repair: inactive; VP16 counter: inactive; DT40 TDP1 no CPT: 20.6µM

How did COc1ccc(S(=O)(=O)Nc2ccc(NC(C)=O)cc2)cc1Cl do in these assays?
RORgamma inh: inactive; 12-LOX inh: inactive; DT40 TDP1 CPT: inactive; ELG1 DNA repair: inactive; VP16 counter: inactive; DT40 TDP1 no CPT: inactive

What do the screens show for `C[C@H](CCC(=O)O)[C@H]1CCC2C3CC[C@@H]4C[C@H](O)CC[C@]4(C)C3CC[C@@]21C` (some centres not stated)?
12-LOX inh: inactive

Results for COC(=O)c1ccc(OS(=O)(=O)c2ccc(NC(C)=O)cc2)cc1 ?
RORgamma inh: inconclusive; 12-LOX inh: inactive; DT40 TDP1 CPT: 12µM; ELG1 DNA repair: inactive; VP16 counter: inconclusive; DT40 TDP1 no CPT: inconclusive

What do the screens show for `Cc1ccc(-n2c(C)cc(C(=O)NS(=O)(=O)c3ccc(C)cc3)c2C)cc1`?
RORgamma inh: inactive; 12-LOX inh: inactive; DT40 TDP1 CPT: inactive; ELG1 DNA repair: inconclusive; VP16 counter: inactive; DT40 TDP1 no CPT: inconclusive

Results for CC(Oc1ccc(Br)cc1)C(=O)Nc1ccncc1 (configuration not stated) ?
RORgamma inh: inconclusive; 12-LOX inh: inactive; DT40 TDP1 CPT: inconclusive; ELG1 DNA repair: 5.17µM; VP16 counter: inconclusive; DT40 TDP1 no CPT: inconclusive

How did CCOc1ccc(CCNC(=O)C2CCN(S(=O)(=O)N3CCC(C)CC3)CC2)cc1OCC do in these assays?
RORgamma inh: inactive; 12-LOX inh: inactive; DT40 TDP1 CPT: inconclusive; ELG1 DNA repair: inconclusive; VP16 counter: inactive; DT40 TDP1 no CPT: inconclusive

How did O=C(O)c1ccc2c(=O)n3c(nc2c1)/C(=C/c1cccc(O)c1)CC3 do in these assays?
RORgamma inh: inactive; 12-LOX inh: 7.9µM; DT40 TDP1 CPT: inactive; ELG1 DNA repair: inactive; VP16 counter: inactive; DT40 TDP1 no CPT: inactive

How did N#Cc1c(Cl)nsc1NC(=O)c1ccccc1 do in these assays?
RORgamma inh: 8.91µM; 12-LOX inh: inconclusive; DT40 TDP1 CPT: 13µM; ELG1 DNA repair: 2.91µM; VP16 counter: 3.98µM; DT40 TDP1 no CPT: 8.2µM

Results for CCCc1cc(C(=O)N2CCC(=O)N(Cc3ccccc3)C(CC)C2)ccn1 (configuration not stated) ?
12-LOX inh: inactive

What do the screens show for `CCC(C(=O)NCc1ccccc1Cl)n1nc(C)c2sc3ccccc3c2c1=O` (configuration not stated)?
12-LOX inh: inactive; DT40 TDP1 CPT: 18µM; DT40 TDP1 no CPT: inconclusive

How did CCC1CN(C(=O)Nc2cc(C)ccc2OC)c2cc(Cl)ccc2O1 (configuration not stated) do in these assays?
12-LOX inh: inactive; DT40 TDP1 CPT: inconclusive; DT40 TDP1 no CPT: inactive

Results for CCCNC(=O)CSc1cn(CC(=O)N2CCCCCC2)c2ccccc12 ?
12-LOX inh: inactive; DT40 TDP1 CPT: inactive; DT40 TDP1 no CPT: inactive

Results for CCOC(=O)c1c(-c2ccccc2)csc1NC(=O)COc1ccc2c(C)cc(=O)oc2c1 ?
RORgamma inh: inactive; 12-LOX inh: inactive; DT40 TDP1 CPT: inconclusive; ELG1 DNA repair: inconclusive; VP16 counter: inactive; DT40 TDP1 no CPT: 12µM

What do the screens show for `O=C(Nc1ccc2nc(SCC(=O)N3CCCc4ccccc43)sc2c1)c1cccc(Cl)c1`?
12-LOX inh: inactive; DT40 TDP1 CPT: 13µM; DT40 TDP1 no CPT: 6.5µM

How did Cc1cc(/C=C(\C#N)C(=O)N2CCOCC2)c(C)n1C1CCCC1 do in these assays?
RORgamma inh: inconclusive; 12-LOX inh: inactive; DT40 TDP1 CPT: inconclusive; ELG1 DNA repair: inconclusive; VP16 counter: inconclusive; DT40 TDP1 no CPT: 12µM

Results for Cc1cccc(C2C=C(c3ccc(F)cc3)Nc3nc4ccccc4n32)c1 (configuration not stated) ?
12-LOX inh: inactive; DT40 TDP1 CPT: inconclusive; DT40 TDP1 no CPT: inconclusive

How did COCCNC(=O)c1cccc(OC2CCN(Cc3ccc(Cl)c(F)c3)CC2)c1 do in these assays?
RORgamma inh: inactive; 12-LOX inh: inactive; DT40 TDP1 CPT: inconclusive; ELG1 DNA repair: inactive; VP16 counter: inactive; DT40 TDP1 no CPT: inconclusive

How did COc1ccc(C(=O)Nc2cc(-n3cnnn3)ccc2N2CCCCC2)cc1Br do in these assays?
12-LOX inh: inactive

Results for O=C(Nc1cccc(Cl)c1Cl)c1csc([C@@H]2O[C@H](CO)[C@@H](O)[C@H]2O)n1 ?
12-LOX inh: inactive; DT40 TDP1 CPT: 23µM; DT40 TDP1 no CPT: inconclusive

What do the screens show for `Cc1ccc2oc(-c3cccc(N)c3)nc2c1`?
RORgamma inh: 11µM; 12-LOX inh: inactive; DT40 TDP1 CPT: inactive; ELG1 DNA repair: inconclusive; VP16 counter: inconclusive; DT40 TDP1 no CPT: inconclusive

How did CCCSCCCNC(=O)C1CCN(C(=O)c2cc3sccc3n2C)CC1 do in these assays?
12-LOX inh: inactive; DT40 TDP1 CPT: 21µM; DT40 TDP1 no CPT: 21µM
